Results reported in PubChem BioAssay (Tox21).
Several values for one entry are separate records, joined by “and”; a condition that tells them apart may be missing. Identical values can stand only once. Inconclusive results are not listed. Activity calls are given as the source filed them. Unless noted, the call rests on the fitted dose curve; in most records, active means well fitted curve in the direction sought with a large enough effect in the repeat runs; inconclusive means weak or mixed curves; inactive means no such curve, though single readings can be large; an effect the other way counts as inactive or inconclusive.

Key:
[1] = qHTS assay for small molecules that induce genotoxicity in human embryonic kidney cells expressing luciferase-tagged ATAD5 (AID 651632); further: nearly all actives have a fitted effect of over 15% in size
Procedure, shortened: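 HEK293T cells carrying luciferase-tagged ATAD5 were given compound or DMSO vehicle and incubated 16 hr at 37C, 5% CO2. Luciferase activity was read after 30 min at room temperature with Amplite; a rise signals genotoxic stress.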

[2] = qHTS assay for small molecules that induce genotoxicity in human embryonic kidney cells expressing luciferase-tagged ATAD5 - cell viability (AID 651634; calls by dose curve; further: nearly all actives have a fitted effect of over 25% in size; further: potency means the concentration at half of the fitted maximal effect)
Procedure, shortened: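 HEK293T cells carrying luciferase-tagged ATAD5, 2,000 cells/well, exposed to compound for 15.5 hr at 37C. Viability read as live-cell protease activity by CellTiter-Fluor fluorescence after 30 min at 37C.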

[3] = qHTS assay for small molecule disruptors of the mitochondrial membrane potential - cell viability (AID 720634; calls by dose curve; further: nearly all actives have a fitted effect of over 20% in size; further: potency means the concentration at half of the fitted maximal effect)
Procedure, shortened: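 HepG2 cells, 2,000 per well, attached overnight, then treated 1 hr at 37 C, 5% CO2. Viability read as ATP by CellTiter-Glo luminescence after 30 min at room temperature. Read in the same wells as the m-MPI membrane-potential dye assay.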

[4] = qHTS assay for small molecule disruptors of the mitochondrial membrane potential (AID 720635); further: potency means the concentration at half of the fitted maximal effect
Procedure, shortened: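 HepG2 cells exposed to compound 1 hr at 37C, then Mito-MPS dye 30 min. Ratio read of aggregate (540/590 nm) versus monomer (490/535 nm) fluorescence.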

[5] = qHTS assay to test for compound auto fluorescence at 590 nm (red) in HepG2 cells (AID 720674)
Procedure, shortened: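 Fluorescence at 590 nm emission following 540 nm excitation was recorded from HepG2 wells one hour after compound transfer, with DMSO-only wells as vehicle and Rose Bengal sodium equivalency as the scale.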

[6] = qHTS assay to test for compound auto fluorescence at 535 nm (green) in HepG2 cells (AID 720675)
[7] = qHTS assay to test for compound auto fluorescence at 460 nm (blue) in HEK293 cells (AID 720678)
Procedure, shortened: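 HEK293, 2,000 cells/well, 10% dialyzed FBS; attach 4-5 hr 37C; pin compound or DMSO; o/n 37C/5% CO2; fluorescence 405/460 nm; triamterene-equivalent units.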

[8] = qHTS assay to test for compound auto fluorescence at 590 nm (red) in HEK293 cells (AID 720679)
Procedure, shortened: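 Intensity at 540nm excitation and 590nm emission is reported as Rose Bengal sodium-equivalent autofluorescence. Measurements followed overnight exposure (37C, 5% CO2) of HEK293 cells, 2,000 per well, to 23 nL compound.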

[9] = qHTS assay to test for compound auto fluorescence at 535 nm (green) in HEK293 cells (AID 720680)
[10] = qHTS assay to test for compound auto fluorescence at 460 nm (blue) in HEK293 cell free culture (AID 720681)
Procedure, shortened: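 Compounds were added to cell-free DMEM with 10% FBS and fluorescence read directly. The blue channel used 405 nm excitation and 460 nm emission, with triamterene as the reference fluorophore.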

[11] = qHTS assay to test for compound auto fluorescence at 535 nm (green) in HEK293 cell free culture (AID 720682)
Procedure, shortened: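 Intrinsic compound fluorescence is measured in culture medium containing 10% FBS, with excitation at 485 nm and detection at 535 nm, referenced to fluorescein.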

[12] = qHTS assay to test for compound auto fluorescence at 590 nm (red) in HEK293 cell free culture (AID 720683)
Procedure, shortened: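 Cell-free wells of DMEM with 10% FBS received compound, and intrinsic fluorescence was read at excitation/emission 540/590 nm. Values expressed as equivalence to Rose Bengal sodium.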

[13] = qHTS assay to test for compound auto fluorescence at 590 nm (red) in HepG2 cell free culture (AID 720684)
Procedure, shortened: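 Compound was pinned into wells holding MEM with 10% FBS and no cells, and red fluorescence was read at Ex/Em 540/590 nm. Signal is expressed as auto fluorescence equivalency relative to Rose Bengal sodium.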

[14] = qHTS assay to test for compound auto fluorescence at 460 nm (blue) in HepG2 cell free culture (AID 720685)
Procedure, shortened: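 Compound (23 nL) or DMSO pinned into cell-free MEM with 10% FBS; blue fluorescence read at 405/460 nm excitation/emission, expressed as auto-fluorescence equivalency to triamterene.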

[15] = qHTS assay to test for compound auto fluorescence at 535 nm (green) in HepG2 cell free culture (AID 720686)
[16] = qHTS assay to test for compound auto fluorescence at 460 nm (blue) in HepG2 cells (AID 720687)
Procedure, shortened: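 HepG2 cells in MEM with 10% FBS, attached overnight at 37 C, were exposed to compound or DMSO for 1 hr at 37 C, 5% CO2. Blue fluorescence was read at 405/460 nm, with triamterene as reference fluorophore.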

[17] = qHTS assay for small molecule agonists of the p53 signaling pathway - cell viability (AID 651633; calls by dose curve; further: nearly all actives have a fitted effect of over 30% in size; further: potency means the concentration at half of the fitted maximal effect)
Procedure, shortened: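 p53RE-bla cells were treated with compound for 16 hours at 37 C. Cytotoxicity was then measured as CellTiter-Glo luminescence after 30 min at room temperature.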

[18] = molecular target: Glucocorticoid receptor (Homo sapiens) (UniProt P04150); test: qHTS assay to identify small molecule agonists of the glucocorticoid receptor (GR) signaling pathway (AID 720691; active means well fitted activation curve with a large enough effect in the signal ratio in the repeat runs, not every such curve was filed as active; the % refers to the signal ratio); settings: GR-bla HeLa, beta-lactamase reporter ratio, 18 h; activation: at 62.4 µM (top of the series)
Procedure, shortened: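 GR-bla HeLa cells carrying a GRE-driven beta-lactamase reporter, exposed to compounds for 18 h at 37 C. Reporter activation read as fluorescence after 2 h with LiveBLAzer B/G FRET substrate at room temperature.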

[19] = molecular target: Glucocorticoid receptor (Homo sapiens) (UniProt P04150); test: qHTS assay to identify small molecule antagonists of the glucocorticoid receptor (GR) signaling pathway (AID 720692; active means well fitted inhibition curve with a large enough effect in the signal ratio in the repeat runs, not every such curve was filed as active; the % refers to the signal ratio; further: potency means the concentration at half of the fitted maximal effect)
Procedure, shortened: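 GR-bla HeLa cells carrying a GRE-driven beta-lactamase reporter received compound after 4 h plating, then dexamethasone (5 nM final). After 18 h at 37C, the FRET substrate was loaded for 2 h at room temperature and fluorescence read.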
On the % scale 0 is the no-effect control and ±100 the full control effect.

Chain of Glucocorticoid receptor (Homo sapiens) (P04150 whole entry, looked up): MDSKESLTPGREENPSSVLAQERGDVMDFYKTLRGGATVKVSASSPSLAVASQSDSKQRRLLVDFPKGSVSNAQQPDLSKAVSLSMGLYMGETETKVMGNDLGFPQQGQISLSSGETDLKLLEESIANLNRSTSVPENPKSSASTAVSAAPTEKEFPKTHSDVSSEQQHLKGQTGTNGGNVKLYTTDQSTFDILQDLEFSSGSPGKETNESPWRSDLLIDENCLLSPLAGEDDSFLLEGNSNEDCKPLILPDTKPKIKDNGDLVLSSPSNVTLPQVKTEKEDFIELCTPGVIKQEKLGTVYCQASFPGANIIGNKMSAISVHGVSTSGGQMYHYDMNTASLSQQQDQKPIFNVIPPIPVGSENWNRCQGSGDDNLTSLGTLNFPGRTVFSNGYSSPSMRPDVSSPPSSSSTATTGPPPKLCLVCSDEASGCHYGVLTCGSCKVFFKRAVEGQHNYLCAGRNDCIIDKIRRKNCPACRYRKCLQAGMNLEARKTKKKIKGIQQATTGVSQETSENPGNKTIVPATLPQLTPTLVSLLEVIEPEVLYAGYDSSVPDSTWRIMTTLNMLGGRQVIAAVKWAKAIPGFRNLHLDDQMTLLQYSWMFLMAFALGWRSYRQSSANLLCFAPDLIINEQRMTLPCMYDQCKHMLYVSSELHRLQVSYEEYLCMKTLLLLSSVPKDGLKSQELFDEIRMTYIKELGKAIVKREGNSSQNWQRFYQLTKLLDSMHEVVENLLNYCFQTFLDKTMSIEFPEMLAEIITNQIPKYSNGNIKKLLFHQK

CCC(Cl)C(Cl)C(Cl)CC(Cl)C(Cl)C(C)Cl (centres undefined)
inactive: Potency [1] | Potency [2] | Potency [3] | Potency [5] | Potency [6] | Potency [7] | Potency [8] | outcome [9] | Potency [10] | outcome [11] | Potency [12] | Potency [13] | Potency [14] | Potency [15] | Potency [16]
active: Potency [4] 24.3 µM

c1cc(C(c2ccc(OCC3CO3)cc2)c2ccc(OCC3CO3)cc2)ccc1OCC1CO1 (centres undefined)
active: Potency [19] 49 µM
inactive: Potency [1] | Potency [17] | Potency [6] | Potency [7] | Potency [8] | outcome [9] | Potency [10] | outcome [11] | Potency [12] | Potency [13] | Potency [14] | Potency [16] | Potency [18]

CC1=NC(C)OC1C (centres undefined)
inactive: Potency [17] | Potency [2] | Potency [3] | Potency [4] | Potency [5] | Potency [6] | Potency [7] | Potency [8] | outcome [9] | Potency [10] | outcome [11] | Potency [12] | Potency [13] | Potency [14] | Potency [16] | Potency [18]
active: Potency [19] 34.7 µM

NNc1nc(-c2ccc([N+](=O)[O-])cc2)cs1
inactive: Potency [1] | Potency [5] | Potency [6] | Potency [7] | Potency [8] | outcome [9] | Potency [10] | outcome [11] | Potency [12] | Potency [13] | Potency [14] | Potency [15] | Potency [16]
active: Potency [2] 24.3 µM | Potency [3] 17.2 µM | Potency [4] 1.37 µM

CCCCCCCCCCCCCCCC[N+](C)(C)CCN(Cc1ccc(OC)cc1)c1ncccn1
active: Potency [4] 11.4 µM
inactive: Potency [1] | Potency [2] | Potency [3] | fluorescence, relative to Rose Bengal [5] 0.0174% [at 18.6 µM] | fluorescence, % of fluorescein control [6] -0.0711% [at 18.6 µM] | fluorescence, % of triamterene [7] 0.0413% [at 18.6 µM] | fluorescence, % of fluorescent control [8] -0.0306% [at 18.6 µM] | fluorescence, % of fluorescein [9] -0.0029% [at 18.6 µM] | fluorescence, % of fluorescent control [10] -0.0676% [at 18.6 µM] | activity change [11] -0.0015% [at 18.6 µM] | fluorescence, % of fluorescent control [12] -0.016% [at 18.6 µM] | fluorescence, % of Rose Bengal [13] 0.665% [at 18.6 µM] | fluorescence, % of fluorescent control [14] -0.0338% [at 18.6 µM] | fluorescence, % of fluorescein control [15] -0.0114% [at 18.6 µM] | fluorescence, % of fluorescent control [16] 0.0553% [at 18.6 µM] | Potency [18] | Potency [19]

OCCCCCCCCCCCCBr
inactive: Potency [1] | Potency [3] | Potency [5] | Potency [6] | Potency [7] | Potency [8] | outcome [9] | Potency [10] | outcome [11] | Potency [12] | Potency [13] | Potency [14] | Potency [16] | Potency [18]
active: Potency [4] 62.1 µM

S=c1[nH]c2ccccc2s1
inactive: Potency [17] | Potency [2] | Potency [3] | Potency [5] | Potency [6] | Potency [7] | Potency [8] | outcome [9] | Potency [10] | outcome [11] | Potency [12] | Potency [13] | Potency [14] | Potency [16] | Potency [18] | Potency [19]
active: Potency [4] 26.6 µM and 27.3 µM

CCOC(=O)c1nc(C(Cl)(Cl)Cl)n(-c2ccc(Cl)cc2Cl)n1
inactive: Potency [1] | Potency [2] | Potency [6] | Potency [7] | Potency [8] | outcome [9] | Potency [10] | outcome [11] | Potency [12] | Potency [13] | Potency [14] | Potency [15] | Potency [16]

CCCCCCCCCCCCCCCC(=O)OC[C@H](O)[C@H]1OC(=O)C(O)=C1O
inactive: Potency [2] | Potency [3] | Potency [4] | Potency [5] | Potency [6] | Potency [7] | Potency [8] | outcome [9] | Potency [10] | outcome [11] | Potency [12] | Potency [13] | Potency [14] | Potency [15] | Potency [16]

Oc1ccc(C2(c3ccc(O)cc3)CC3CC2C2CCCC32)cc1 (centres undefined)
inactive: Potency [3] | Potency [5] | Potency [6] | Potency [7] | Potency [8] | outcome [9] | Potency [10] | outcome [11] | Potency [12] | Potency [13] | Potency [14] | Potency [16]
active: Potency [17] 58.7 µM | Potency [4] 33 µM | Potency [19] 18.7 µM

CC(C)CCCCCCCCCCCCCCC(=O)O
active: Potency [17] 61.1 µM
inactive: Potency [2] | Potency [5] | Potency [6] | Potency [7] | Potency [8] | outcome [9] | Potency [10] | outcome [11] | Potency [12] | Potency [13] | Potency [14] | Potency [15] | Potency [16] | Potency [18] | Potency [19]

C/C=C(\C)C(=O)OCc1ccccc1
inactive: Potency [17] | Potency [2] | Potency [3] | Potency [5] | Potency [6] | Potency [7] | Potency [8] | outcome [9] | Potency [10] | outcome [11] | Potency [12] | Potency [13] | Potency [14] | Potency [15] | Potency [16]

CC[C@H]1O[C@]2(CC[C@@H]1C)C[C@@H]1C[C@@H](C/C=C(\C)C[C@@H](C)/C=C/C=C3\CO[C@@H]4[C@H](O)C(C)=C[C@@H](C(=O)O1)[C@]34O)O2
active: Potency [17] 12.1 µM | Potency [2] 54 µM | Potency [3] 68 µM | Potency [4] 21.5 µM
inactive: Potency [5] | Potency [6] | outcome [9] | Potency [10] | outcome [11] | Potency [12] | Potency [13] | Potency [14] | Potency [15] | Potency [16]

CCN(CC)CCNC(=O)c1c(C)[nH]c(/C=C2\C(=O)Nc3ccc(F)cc32)c1C
active: Potency [17] 11.9 µM
inactive: Potency [3] | Potency [5] | Potency [6] | Potency [7] | Potency [8] | outcome [9] | Potency [10] | outcome [11] | Potency [12] | Potency [13] | Potency [14] | Potency [16]
